The whole screen tested about 2,100 compounds, of which about 590 (28%) were called active. About 42% were inconclusive and are not listed. The list shows a part of the results. Values without a mark were called inactive. Calls follow the shape of the dose curve; as a rule, active = well fitted inhibition curve with a large enough effect; inconclusive = small, poorly fitted or top-dose-only effect; inactive = flat fitted curve, though single readings scatter.
Molecular target: DNA dC->dU-editing enzyme APOBEC-3F (Homo sapiens) (UniProt Q8IUX4)
Sequence (Q8IUX4 whole entry, looked up): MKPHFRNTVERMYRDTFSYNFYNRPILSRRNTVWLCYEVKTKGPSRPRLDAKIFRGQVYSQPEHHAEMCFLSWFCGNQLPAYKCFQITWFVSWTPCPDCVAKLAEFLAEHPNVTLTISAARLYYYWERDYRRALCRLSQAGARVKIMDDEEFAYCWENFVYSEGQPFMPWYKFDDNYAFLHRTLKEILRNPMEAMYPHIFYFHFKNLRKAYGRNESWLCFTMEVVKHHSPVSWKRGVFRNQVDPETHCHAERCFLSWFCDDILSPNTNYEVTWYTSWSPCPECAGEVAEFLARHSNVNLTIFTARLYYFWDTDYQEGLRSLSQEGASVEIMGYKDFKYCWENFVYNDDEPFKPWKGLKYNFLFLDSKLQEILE
Assay: qHTS for inhibitors of Vif-A3F interactions: Cherry picks; also: nearly all actives have a fitted effect of over 70% in size;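 as to max response: % of control where 0% means no effect; active compounds raise eYFP fluorescence by blocking Vif-driven A3F loss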
Details: HeLa A3F-eYFP + Vif (tagged APOBEC3F with the HIV-1 protein that degrades it), eYFP fluorescence, 24 h
Excerpt: The recent discovery and characterization of host restriction factors, which provide a potent defense to invading retroviruses, has provided new targets for antiviral drug development. APOBEC3G (A3G) and APOBEC3F (A3F) are potent cytidine deaminases that block HIV-1 replication; HIV-1 expresses the Vif protein, which counteracts A3G and A3F by binding to them and inducing their proteasomal degradation. The Vif-A3G and Vif-A3F interactions provide two potential targets for development of small molecules which can interfere with the ability of Vif to degrade A3G or A3F. […] To identify inhibitors that can interfere with Vif mediated degradation of A3G and A3F, we have developed Hela cell lines that stably express A3G or A3F tagged with eYFP at the C-terminal end (A3G-eYFP or A3F-eYFP, respectively) and Vif. In the absence of an inhibitor, Vif induces degradation of A3G-eYFP and A3F-eYFP, and the cells are not fluorescent. In the presence of an inhibitor, it is expected that Vif will be unable to degrade A3G-eYFP and/or A3F-eYFP, resulting in an increase in yellow fluorescence. In this assay, Vif A3F was screened against the cherry picks ordered from the MLSMR. NIH Chemical Genomics Center [NCGC] NIH Molecular Libraries Probe Centers Network [MLPCN] MLPCN Grant: MH093245 Assay Submitter (PI): Vinay Pathak, National Cancer Institute
A3F-Vif cells were harvested from T225 flask and resuspended in phenol free OPTI-MEM medium with 5% FBS. Then 5 uL of 140,000 cells/mL resuspended cells was dispensed into each well of low base Aurora COC 1,536-well plates (black walled, clear bottom) using a Multidrop Combi dispenser. After overnight culture at 37 deg C with 5% CO2, a total of 23 nL of compounds at 5 selected concentrations from the NPC or positive control (2 mM stock of MG132) in DMSO was transferred to each well of the assay plate using a pintool (Kalypsys, San Diego, CA), and the plates were further incubated at 37 deg C with 5% CO2 for 24 hours. After that, the plates were measured on Acumen Explorer (TTP Lab Tech). The fluorescence was detected by 488 nm/Ex and […].
Potency is read from the fitted curve at half-maximal effect.

| SMILES | Potency | max response |
| --- | --- | --- |
| CCC(C)N1C(=O)/C(=C\c2ccc(N3CCCCCC3)cc2)C(=O)NC1=S (stereo not given) |  | -14.3% |
| COc1cc(C2C(C#N)=C(N)Oc3cc(O)ccc32)cc(OC)c1OC (stereo not given) | 1.98 µM (active) |  |
| Cc1ccc(CNC(=O)c2ccccc2NC(=O)c2nsc3ccccc23)cc1 | 20.6 µM (active) |  |
| O=c1[nH]c(CN2CC=C(c3ccccc3)CC2)nc2scc(-c3ccccc3)c12 | 18.4 µM (active) |  |
| Nc1ccc2c3c(cccc13)-c1ccccc1-2 | 4.11 µM (active) |  |
| CN1C(=O)C(=Cc2ccc(N3CCOCC3)o2)C(=O)N(C)C1=S | 23.1 µM (active) |  |
| CCS(=O)(=O)N1N=C(c2cccc(NS(C)(=O)=O)c2)CC1c1ccccc1 (stereo not given) | 23.1 µM (active) |  |
| CC/C(=N\NC(=O)c1ccccc1O)c1c(O)n(Cc2ccccc2)c(=O)[nH]c1=O |  | -28.7% |
| Cc1ccccc1-n1c(/C=C/c2ccc(N(C)C)cc2)nc2ccccc2c1=O | 3.26 µM (active) |  |
| O=c1nc(/C=C/c2ccc(Cl)cc2Cl)cc(C(F)(F)F)[nH]1 |  | -25.1% |
| O=Cc1c(C(=O)O)n(Cc2ccc(Cl)cc2)c2ccccc12 | 20.6 µM (active) |  |
| Cc1cc(/C=C2\C(=O)NC(=O)N(c3ccc(Br)cc3)C2=O)c(C)n1C |  | -6.73% |
| COc1ccccc1-n1c(/C=C/c2ccc(O)cc2)nc2ccccc2c1=O |  | -0.327% |
| CC(=O)OC1C2(CC3N4C(=O)C5(CO)SSC4(CC31O)C(=O)N5C)OC(C)C(C)(C)C2=O (stereo not given) | 6.27 µM (active) |  |
| CCCCn1c(O)c(C(=O)/C=C/c2c[nH]c3ccccc23)c(=O)[nH]c1=O | 12.5 µM (active) |  |
| CN1C(=O)/C(=C\c2ccc(N3CCCCC3)o2)C(=O)NC1=S | 14 µM (active) |  |
| CCN(CC)c1ccc(C=C2C(=O)N(C)C(=S)N(C)C2=O)o1 | 3.96 µM (active) |  |
| Cc1nn(Cc2ccccc2)c(C)c1C(=O)OCC(=O)Nc1ccccc1SCC#N | 14 µM (active) |  |
| O=C1NC(=S)SC1=Cc1ccc(N(CCCl)CCCl)cc1 | 14 µM (active) |  |
| ClCCN(CCCl)c1ccc(C=Cc2ccncn2)cc1 |  | -17% |
| CCN(CC)c1ccc(/C=C2\C(=O)NC(=S)N(C)C2=O)o1 | 14 µM (active) |  |
| CN1C(=O)C(=Cc2ccc(N3CCOCC3)o2)C(=O)N(C)C1=O | 18.4 µM (active) |  |
| COC(=O)C1=C(C)N(Cc2ccco2)C(=O)/C1=C\c1ccc(N(C)C)cc1 | 13 µM (active) |  |
| O=C1NC(=O)N(c2ccc3c(c2)OCO3)C(=O)/C1=C\c1ccc(N2CCCCC2)o1 | 18.4 µM (active) |  |
| CCCCCn1c(NC(=O)c2ccco2)c(C(=O)OCC)c2nc3ccccc3nc21 | 15.8 µM (active) |  |

Reference: PubChem BioAssay AID651814 (National Center for Advancing Translational Sciences (NCATS), 2012)
